From PubChem BioAssay
Anthrax LF prot: blocks Bacillus anthracis lethal factor protease; multiplex microsphere protease cleavage assay, LF; 0.12% of 360,000 active; inhibition, % at 10 µM; AID 588501; P15917; also: plate controls were buffer without enzyme for full effect and enzyme alone for no effect
BoNT-A LC inh2: BoNT A light chain protease inhibition; multiplex microsphere protease substrate cleavage, flow cytometry; inhibition, % at 10 µM; 0.17% of 360,000 active; AID 588499; also: plate controls were buffer without enzyme for full effect and enzyme alone for no effect
MazEF act: MazEF (E. coli) toxin RNase activation; AID 504720; FAM/BHQ RNA-DNA oligo cleavage fluorescence, 5 h; P0AE70; activation, % at 20 µM; 0.32% of 350,000 active; in the data active = activation above about 50%
Target sequence (P0AE70 whole entry, looked up): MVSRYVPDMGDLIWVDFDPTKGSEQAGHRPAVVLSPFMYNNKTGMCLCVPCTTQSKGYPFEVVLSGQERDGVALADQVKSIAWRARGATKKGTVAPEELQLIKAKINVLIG
BoNT F protease: inhibitors of Botulinum neurotoxin F light chain protease; Multiplex microsphere protease cleavage assay, flow cytometry; 0.22% of 360,000 active; inhibition, % at 10 µM; AID 588497; in the data active = inhibition above about 35%, passing the limit was not always enough; inconclusive = no clear call, values can overlap the other calls; also: plate controls were buffer without enzyme for full effect and enzyme alone for no effect
Autofluor counter: counter-screen for toxin protease inhibitors: compound fluorescence | compound autofluorescence counterscreen, microsphere flow cytometry; stronger effect = higher value | fluorescence intensity (test concentration not listed) | 3.1% of 360,000 active | AID 624483; in the data active = fluorescence intensity above about 16000; inconclusive = no clear call, values can overlap the other calls
* hit, by the source's call. Compounds with a hit are over-represented: about 3.7% of the library has one in this group of screens. Rule as the data show it, unless noted: active = inhibition above about 30%; inconclusive = no clear call, values can overlap the other calls; inactive = below that.

What do the screens show for `CCOc1ccccc1CN1C(=O)C2(OCCO2)c2ccccc21`?
Anthrax LF prot: 6; BoNT-A LC inh2: 0; MazEF act: -2; BoNT F protease: inconclusive; Autofluor counter: 3606

What do the screens show for `CC1=CC2=NC(=O)/C(=C\c3ccc(-c4cccc(Cl)c4)o3)C(=N)N2O1`?
Anthrax LF prot: -2; BoNT-A LC inh2: 0; MazEF act: 84*; BoNT F protease: 1; Autofluor counter: 2145

Results for O=C(CSc1ncn(-c2ccccc2)n1)N1CCN(c2ccccc2)CC1 ?
Anthrax LF prot: 2; BoNT-A LC inh2: 1; MazEF act: 2; BoNT F protease: 10; Autofluor counter: 4608

Results for NC(N)=NC(=S)Nc1ccc(Cl)cc1 ?
Anthrax LF prot: -11; BoNT-A LC inh2: -2; MazEF act: -1; BoNT F protease: inconclusive; Autofluor counter: 4217

What do the screens show for `CN(C)c1cc(C(F)(F)F)nc(-c2ccccn2)n1`?
Anthrax LF prot: -3; BoNT-A LC inh2: 0; MazEF act: 5; BoNT F protease: -2; Autofluor counter: 16157*

How did COc1ccc(CNC(=O)COC(=O)CN2C(=O)C3CCCCC3C2=O)cc1 (centres undefined) do in these assays?
Anthrax LF prot: 0; BoNT-A LC inh2: 0; MazEF act: -1; BoNT F protease: 2; Autofluor counter: 3871

What do the screens show for `O=c1[nH][nH]c2c1[C@H](c1ccccc1)O[C@H](C1CCCCC1)C2`?
Anthrax LF prot: -7; BoNT-A LC inh2: 0; BoNT F protease: -11; Autofluor counter: 6222

What do the screens show for `COc1cccc(N2CCN(C(=O)C3C4C=CC5(CN(Cc6ccccc6Cl)C(=O)C35)O4)CC2)c1` (centres undefined)?
Anthrax LF prot: -2; BoNT-A LC inh2: -1; MazEF act: 3; BoNT F protease: 1; Autofluor counter: 23129*

How did O=c1c(-c2ccc(Br)cc2)[n+]([O-])c2ccccc2n1OCc1ccccn1 do in these assays?
Anthrax LF prot: -3; BoNT-A LC inh2: -1; MazEF act: 4; BoNT F protease: -10; Autofluor counter: 4625

Results for Cc1ccc(/C(N)=N/OC(=O)Cc2cccs2)cc1 ?
Anthrax LF prot: -2; BoNT-A LC inh2: -1; MazEF act: -8; BoNT F protease: -2; Autofluor counter: 23460*

What do the screens show for `CC(C)(C)OC(=O)N1CC(O)CC1C(=O)OCC(=O)c1ccccc1` (centres undefined)?
Anthrax LF prot: -1; BoNT-A LC inh2: 1; MazEF act: 5; BoNT F protease: 5; Autofluor counter: 3178

How did CCOC(=O)Cc1[nH]nc2c1C(c1cc(OC)ccc1OC)C(C#N)=C(N)O2 (centres undefined) do in these assays?
Anthrax LF prot: 0; BoNT-A LC inh2: -4; MazEF act: 5; BoNT F protease: -5; Autofluor counter: 21991*

What do the screens show for `CSc1ccccc1C(=O)Nc1ccccc1C`?
Anthrax LF prot: 2; BoNT-A LC inh2: 0; MazEF act: 10; BoNT F protease: -3; Autofluor counter: 2431

What do the screens show for `O=C(c1cc2ncc(Br)cn2n1)N1CCN(C(=O)c2ccco2)CC1`?
Anthrax LF prot: -1; BoNT-A LC inh2: 0; MazEF act: 3; BoNT F protease: -6; Autofluor counter: 2490

Results for O=C(CCCn1c(SCC(=O)NC2CCCCC2)nc2ccccc2c1=O)NCC1CCCO1 (centres undefined) ?
Anthrax LF prot: -3; BoNT-A LC inh2: 0; MazEF act: 2; BoNT F protease: -1; Autofluor counter: 21817*

Results for Cc1ccc2nc(NC(=O)CSCC(=O)Nc3cc(C)on3)sc2c1 ?
MazEF act: 1

What do the screens show for `CCCC(Oc1ccc(Br)cc1)c1nc2c3cc(OC)c(OC)cc3nc(=S)n2[nH]1` (centres undefined)?
Anthrax LF prot: 2; BoNT-A LC inh2: 1; MazEF act: -4; BoNT F protease: -2; Autofluor counter: 2447

Results for CCOC(=O)c1ccc(NC(=O)Nc2ccc(S(N)(=O)=O)cc2)cc1 ?
Anthrax LF prot: 0; BoNT-A LC inh2: -5; MazEF act: -4; BoNT F protease: -8; Autofluor counter: 24361*

How did Nc1nn(S(=O)(=O)c2ccccc2)cc1-c1cccc([N+](=O)[O-])c1 do in these assays?
Anthrax LF prot: -10; BoNT-A LC inh2: 0; MazEF act: -9; BoNT F protease: 5; Autofluor counter: 4249
